Screening data as filed in PubChem BioAssay.
Many of the other results were omitted from the sample, so hits are more common in it than they were.
Pf Dd2 inh – Plasmodium falciparum Dd2 growth inhibition; P. falciparum Dd2 growth, SYBR Green, 72 h; Potency, µM (titrated, usually from 28.9 µM), inactives show top-dose activity, negative = inhibition, actives largely listed as inhibitors; 120,000 compounds, 4.3% hits; AID 1347417; active = well fitted inhibition curve with a large enough effect;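 note: plate controls were DMSO vehicle for no effect and reference drug for full effect; nearly all actives have a fitted effect of over 65% in size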
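Infected erythrocytes (Dd2, 0.3% parasitemia, 2.5% hematocrit final) are added to compound in RPMI-1640/Albumax II medium, grown 72 h at 37C in low oxygen, then lysed with saponin/Triton-X containing SYBR Green and read by fluorescence.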
The depositor's hits bear a star; i = inactive; [ ] = another dose, or the depositor's remark. Potency is the fitted concentration of half-maximal effect.

SMILES	Pf Dd2 inh
Cc1ccc(-c2nc3sc(CCNC(=O)c4ccco4)c(C)n3n2)cc1	i
CCN1c2cc(C(=O)Nc3ccc4c(c3)OCCO4)ccc2C(=O)N2CCCCC21 (centres undefined)	i
COc1ccc(N2Cc3c(NCC4CC4)ncnc3N(C)CC2=O)cc1	14%
COC(=O)N1CCn2ncc(C(=O)Nc3ccc(Cl)cc3Cl)c2C1	-3%
CCn1cc(S(=O)(=O)c2ccc(OC)cc2)c(=O)c2cc(F)c(N3CCCCCC3)cc21	-24%
CCN1CCN(CC(O)COc2cccc(CN(C)Cc3cc(C)on3)c2)CC1 (centres undefined)	-11%
O=C(NC1CC1)c1ccc2nnc(-c3ccc(C(F)(F)F)cc3)n2c1	4%
OC1(c2csc(CN3CCN(c4ccccn4)CC3)n2)CCN(Cc2ccc(F)cc2)CC1	5µM*
O=[S+]([O-])(Nc1ccccc1)c1ccc2c(c1)OCCN(Cc1ccncc1F)C2	5µM*
O=C1[C@@H]2C[C@@H](O)CN2C2(CN(Cc3ccccc3Cl)C2)C(=O)N1Cc1ccccc1F	-25%
O=C([C@@H]1C[C@H](F)CN1C(=O)c1cccc(F)c1)N1CCCCC1	-20%
O=C(C1CCC1)N1CCCC1c1nc(C2CCOCC2)no1 (centres undefined)	-11%
Cc1ccc(Nc2nc3ccc(C(=O)c4ccccc4)cc3n3c(C)nnc23)c(C)c1	i
Cc1cnc(C(=O)NC2C[C@H]3CC[C@@H](C2)N3C(=O)c2ccc(OC(C)C)cc2)cn1 (some centres undefined)	i
COc1ccc(N2CC(c3noc(-c4ccc5c(c4)OCO5)n3)CC2=O)cc1 (centres undefined)	90%
CCOc1ccc(N2CC(c3nc4ccccc4n3CCCOc3ccccc3)CC2=O)cc1 (centres undefined)	13µM*
OC1(c2nc(Nc3ccc(OC(F)(F)F)cc3)n[nH]2)CCOCC1	i
CC(C)CC(=O)Nc1ccc2nc(SCC(=O)N3CCOCC3)sc2c1	-13%
O=C1NCc2ccccc2CC12CCN(Cc1cc(F)ccc1O)C2 (centres undefined)	11µM*
CCOc1ccccc1NC(=O)CSC1=Nc2ccccc2C2=NC(CC(=O)NC3CCCCC3)C(=O)N12 (centres undefined)	11µM*
Cc1cc(C)c(NC(=O)Cn2c(=O)n(CC(=O)NCCc3ccccc3)c(=O)c3ccccc32)c(C)c1	15%
Cc1ccc2nc(N(Cc3cccnc3)C(=O)C3COc4ccccc4O3)sc2c1 (centres undefined)	6%
CN1CCN(CC2(N)CCCCC2)CC1	i
Cn1cc(-c2cc3c(ccn3Cc3ccncc3)c(N3CCOCC3)n2)cn1	39%[44.1 µM]
COc1ccccc1OCCn1cc(C(=O)c2cccs2)c2ccccc21	i
SMILES	Pf Dd2 inh
CCN1CCC(N(Cc2ccc3c(c2)OCO3)C(=O)Nc2cc(Cl)ccc2C(=O)OC)CC1	3.5µM*
COc1ccc(C(=O)NC2CCN(C(=O)N3CC4CC(C3)[C@H]3CCCC(=O)N3C4)CC2)cn1 (some centres undefined)	i
COc1ccc(OC)c(C2NC(=O)NC(C)=C2C(=O)Nc2ccc(F)cc2)c1 (centres undefined)	-12%
Cc1cccc(O[C@H]2COCCN(C(=O)c3cc(C)nn3C)C2)n1	28%[44.1 µM]
COc1ccc(Cn2c(C(=O)O)c(CNC3CCCC3)c3ccc(C)cc32)cc1	61%
CC(C)Cn1c(=O)[nH]c2cccnc21	22%[44.1 µM]
CN1C(=O)C2(CCN(C(=O)CCc3ccccc3)C2)c2ccccc21 (centres undefined)	-16%
CCCSC1=NC2(CCN(C(=O)NC3CCCCC3)CC2)N=C1c1ccc(Cl)cc1	7%
COc1ccc2c(CNCCc3cccs3)c(C(=O)O)n(Cc3ccccc3)c2c1	-4%
O=C(c1ccccc1F)N1CCCC(c2nc(C3CCOCC3)no2)C1 (centres undefined)	25%
O=[S+]1([O-])NCC2(CCN(Cc3ccc(F)cc3)C2)Oc2ccncc21 (centres undefined)	-18%
Clc1ccc(CN2CCC(CNc3ncnc4onc(-c5ccc(Cl)cc5)c34)CC2)cc1	4.5µM*
O=C(c1ccncc1)N1CCC(Oc2nccnc2N2CCOCC2)C1 (centres undefined)	37%
Cn1cc(-c2cc(=O)c3ccnc(NCc4ccc(F)cc4)c3o2)cn1	-21%[44.1 µM]
O=C(NC1CCN(C(=O)N2CC3CC(C2)[C@H]2CCCC(=O)N2C3)CC1)C1CCOCC1 (some centres undefined)	-12%
Cc1cnc(C(=O)N2CCCC(c3nnc(Cn4cccn4)n3C)C2)cn1 (centres undefined)	17%
COC(=O)c1sc(-c2ccccc2)cc1NC(=O)Nc1ccccc1Cl	11µM*
Cc1cc2nc3n(c(=O)c2n1CC(=O)NCc1ccccc1)CCCCC3	i
Cc1ccc(-n2nc3n(c2=O)CCN(C(=O)c2ccc(Cl)cc2)C3)cc1	-6%
CCc1ccc(C(=O)c2cn(CC(=O)Nc3cccc(OC)c3)c3ccc(OC)cc3c2=O)cc1	13µM*
CCOc1ccc(C(=O)N2CCC3(CC2)NC(=O)N(Cc2ccc(F)cc2)C3=O)cc1	i
COc1ccccc1-c1[nH]ncc1CN1CCC2(CC1)CC(O)CCO2 (centres undefined)	44%
COc1ccccc1N1CCN(C(=O)c2cn(CC(C)C)c(=O)c3c2c2ccccc2n3C)CC1	7.9µM*
COCC1CN(C(C)=O)CC12CCN(Cc1cccc(C(F)(F)F)c1)CC2 (centres undefined)	-22%
CN1CCC(OC2CCN(C(=O)c3ccc(Br)o3)CC2)CC1	122%
SMILES	Pf Dd2 inh
O=C(C1CC=CC1)N1C[C@@H](COc2cccnc2)[C@H](c2ccccn2)C1	-23%
CCOc1ccc(C2c3c(-c4ccccc4O)n[nH]c3C(=O)N2Cc2ccncc2)cc1 (centres undefined)	14µM*
Cc1cccc(CC(=O)N2[C@@H]3CC[C@H]2CC(NC(=O)c2ccncc2)C3)c1 (some centres undefined)	10%
CC[C@H](C)[C@H](N)C(=O)N1CCC2(CC1)Nc1ccccc1NC2=O	-5%
COCC(=O)NC[C@@H]1C=C(C)[C@H](CC(=O)N2CCCC2)C[C@H]1C(C)C	-22%[44.1 µM]
CC(C)(C)OC(=O)N1CCC(c2c(C(=O)NC3CCCCC3)cnn2-c2ccc(F)cc2F)CC1	-11%
O=C(NC[C@H]1OC[C@@H](NC2CCC(F)(F)CC2)[C@@H]1O)N1CCOCC1	5%[44.1 µM]
CC1=C[C@@H](CNCc2ccccc2O)[C@H](C(C)C)C[C@H]1Cc1nc2c(C)cccc2[nH]1	-25%[44.1 µM]
CCCC(=O)Nc1cc(C)c(O)c(-c2nc3ncccc3o2)c1	11%
